Peg3 prom inh: inhibitors of Peg3 promoter. HeLa PEG-Prom luciferase reporter, luminescence, overnight. inhibition, % at 20 µM. hit rate 1.7% among 360,000. AID 588405;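 active = inhibition of at least 50% at 20 µM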
CF NFkB inh: cystic fibrosis NF-kB activation inhibition; KKLEB NF-kB-GFP reporter, PAF-induced, GFP fluorescence overnight; inhibition, % at 5 µM; hit rate 0.86% among 360,000;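 active = at least 50% inhibition at 5 µM, scaled per plate between neutral and stimulator controls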;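 also: PAF is a Pseudomonas aeruginosa culture filtrate used as stimulus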
TRAIL sens C8: sensitizes caspase-8 expressing cells to TRAIL. NB7+C8 cells + TRAIL, ATPlite viability luminescence. inhibition (viability loss, TRAIL sensitization), % at 10 µM. hit rate 1% among 360,000;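 active = compounds causing at least 50% loss of cell viability in the single-dose screen, relative to plate controls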
HIF-2a inh: inhibitors of HIF-2a. 786-0 RCC cells HIF-2a reporter, luciferase luminescence, overnight. inhibition, % at 18.8 µM. hit rate 0.72% among 360,000. AID 624352;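 active = inhibition of the luminescence signal of 40% or more relative to plate controls, in a single-dose primary screen at 18.75 µM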
KKLEB cytotox: counter-screen for CF NF-kB inhibitors: cytotoxicity; KKLEB CF airway cells viability, ATPlite luminescence, overnight; active compounds read low; cells stimulated with P. aeruginosa culture filtrate; activity change (cytotoxicity), % at 5 µM; hit rate 0.36% among 360,000; AID 602141;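 active = corrected activity change at or below -50% at 5 µM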
PPC-1+TRAIL kill: kills PPC-1 cancer cells in the presence of TRAIL. hit rate 0.41% among 220,000. AID 1443. cell killing (% activity), % at 4 µM or 5 µM. PPC-1 cells + TRAIL, ATPLite viability luminescence;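 active = cell killing above 50% in the first pass at 4 µM, then a duplicate retest at 5 µM averaging 50% or more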
Mdm2-MdmX confirm: confirmation of inhibitors of human Mdm2/MdmX interaction, set 2; shares compounds with HIF-2a inh; SaOS-2 split-luciferase Mdm2/MdmX complementation, luminescence; inhibition, % at 8 µM; hit rate 99% among 740;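 active = mean inhibition of the luminescence signal across two replicates at or above 26 percent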
Target sequence (O15151 whole entry, looked up): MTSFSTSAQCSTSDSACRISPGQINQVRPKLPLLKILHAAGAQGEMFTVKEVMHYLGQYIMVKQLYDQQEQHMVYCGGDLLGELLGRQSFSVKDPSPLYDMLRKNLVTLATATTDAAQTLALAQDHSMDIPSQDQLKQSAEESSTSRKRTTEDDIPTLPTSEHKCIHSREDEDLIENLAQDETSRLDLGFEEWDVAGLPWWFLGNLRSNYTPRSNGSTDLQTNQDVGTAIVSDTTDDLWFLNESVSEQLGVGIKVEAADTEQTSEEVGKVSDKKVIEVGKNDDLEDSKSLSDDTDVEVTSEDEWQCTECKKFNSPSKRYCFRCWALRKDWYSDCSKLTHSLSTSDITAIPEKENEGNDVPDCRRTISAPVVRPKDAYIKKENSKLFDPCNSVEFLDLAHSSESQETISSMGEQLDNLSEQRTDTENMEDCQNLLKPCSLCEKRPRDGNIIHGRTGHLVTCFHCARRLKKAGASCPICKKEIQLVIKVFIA
Target sequence (Q00987 whole entry, looked up): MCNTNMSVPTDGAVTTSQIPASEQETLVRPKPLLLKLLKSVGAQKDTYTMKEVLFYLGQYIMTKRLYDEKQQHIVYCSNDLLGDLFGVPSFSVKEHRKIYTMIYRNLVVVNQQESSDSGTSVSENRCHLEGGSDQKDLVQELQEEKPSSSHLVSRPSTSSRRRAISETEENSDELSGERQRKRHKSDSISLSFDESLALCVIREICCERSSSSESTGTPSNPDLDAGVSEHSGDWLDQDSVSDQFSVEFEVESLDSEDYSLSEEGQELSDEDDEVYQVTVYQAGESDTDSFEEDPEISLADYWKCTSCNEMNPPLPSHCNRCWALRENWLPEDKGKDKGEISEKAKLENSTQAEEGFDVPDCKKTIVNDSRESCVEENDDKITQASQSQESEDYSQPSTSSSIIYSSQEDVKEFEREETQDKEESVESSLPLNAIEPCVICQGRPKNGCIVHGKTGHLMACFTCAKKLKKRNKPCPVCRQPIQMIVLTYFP
HIF-2a inh conf: HIF-2a inhibition, single concentration confirmation. shares compounds with HIF-2a inh. 786-0 RCC cells, HIF-2a luciferase reporter luminescence, overnight. inhibition, % at 18.8 µM. hit rate 56% among 1,800;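 active = mean inhibition across four replicates of at least 40 percent at the single tested concentration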
HIF-1a counter: inhibits HIF-1a reporter, a counter-screen for HIF-2a inhibitors | AID 651589 | inhibition, % at 18.8 µM | shares compounds with HIF-2a inh | MiaPaCa-2 HIF-1a luciferase reporter, desferoxamine, overnight | hit rate 72% among 1,800;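 active = mean inhibition of the reporter signal across four replicates at the single tested dose of 50% or more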
Each line names hits and unclear results; the compound was inactive in the other large screens (follow-up assays come after a bar, where shown). Only some compounds are listed: those with a hit (about 3.1% of all), similar ones and a draw of the others.

CCN(CC)CCNC1=NCCn2c1cc1cc(OC)ccc12	none
O=C(O)c1ccc(NC2=C(Cl)C(=O)c3ccccc3C2=O)cc1	Peg3 prom inh 109, CF NFkB inh 92, HIF-2a inh 94, KKLEB cytotox -89 | Mdm2-MdmX confirm 101
C=CCS(=O)(=O)c1nc2ccccc2s1	Peg3 prom inh 104, CF NFkB inh 52, HIF-2a inh 88 | HIF-2a inh conf inactive | HIF-1a counter inactive
Cc1cc(C(=O)COC(=O)c2ccc[nH]c2=O)c(C)n1-c1ccc(Br)cc1	none
COCCN(CC(=O)NC1CCCCC1)C(=O)/C=C/C(=O)c1ccc(OC)cc1O	Peg3 prom inh 97, HIF-2a inh 92 (no result: PPC-1+TRAIL kill) | HIF-2a inh conf 99 | HIF-1a counter 103
Cc1c(CCC(=O)O)c(=O)oc2cc(OCc3ccccc3Br)ccc12	HIF-2a inh 78 (no result: PPC-1+TRAIL kill) | HIF-2a inh conf 92 | HIF-1a counter 52
O=C(Nc1ccc(OC(F)(F)F)cc1)Nc1cccnc1	none
Nc1ccc(-c2cc3ccccc3c(=O)o2)cc1	HIF-2a inh 82 (no result: PPC-1+TRAIL kill) | HIF-2a inh conf 91 | HIF-1a counter 54
O=C(Nc1nnc([C@@H]2C[C@H](O)[C@@H](CO)O2)s1)c1c(F)cccc1F	none (no result: PPC-1+TRAIL kill)
Cc1c(CCC(=O)N2CCC[C@H]2C(=O)O)c(=O)oc2cc3oc4c(c3cc12)CCCC4	HIF-2a inh 65 (no result: PPC-1+TRAIL kill) | HIF-2a inh conf 79 | HIF-1a counter inactive
CC(C)CNc1ncnc2c1ncn2[C@H]1CN(C2CCCC2)C[C@@H](CO)O1	none (no result: PPC-1+TRAIL kill)
COc1ccc2cc3c(N)nn(C(=O)Cc4c[nH]c5ccccc45)c3nc2c1	Peg3 prom inh 106.1, CF NFkB inh 85.5, HIF-2a inh 50.3 | Mdm2-MdmX confirm 102.5 | HIF-2a inh conf inactive | HIF-1a counter 101.9
COc1ccc(C(=O)/C(=C\c2ccco2)N2C=CC=CC2=C(C#N)C#N)cc1	Peg3 prom inh 104, CF NFkB inh 94, HIF-2a inh 96, KKLEB cytotox -87 | Mdm2-MdmX confirm 100
NNC(=O)c1cc2ccccc2cc1O	HIF-2a inh 69 | HIF-2a inh conf 81 | HIF-1a counter 75
COc1ccc(-n2nc3c(N4CCC(C(=O)NCc5ccccc5C)CC4)nnc(C)c3c2C)cc1	Peg3 prom inh 104, HIF-2a inh 91 (no result: PPC-1+TRAIL kill) | Mdm2-MdmX confirm 103 | HIF-2a inh conf 65 | HIF-1a counter 96
CC1=CC(C)(C)Nc2ccc(OC(=O)CN3C(=O)c4cccc5cccc(c45)C3=O)cc21	HIF-2a inh 73.6 | HIF-2a inh conf 88.7 | HIF-1a counter 72.4
COc1cccc(-c2cc(=O)c3cc(NC(C)=O)ccc3[nH]2)c1	none
O=C1Cc2ccccc2C(=O)N1Nc1ccccc1	none (no result: PPC-1+TRAIL kill)
CS(=O)(=O)N1CCC(C(=O)Nc2cccc(Cl)c2)CC1	none
COc1cc(/C=C/[N+](=O)[O-])ccc1OC(=O)c1cc2ccccc2oc1=O	Peg3 prom inh 69, HIF-2a inh 61 (no result: PPC-1+TRAIL kill) | HIF-2a inh conf inactive | HIF-1a counter inactive
COc1cccc(-c2coc3cc4oc(=O)c(CCC(=O)O)c(C)c4cc23)c1	HIF-2a inh 40 (no result: PPC-1+TRAIL kill) | HIF-2a inh conf 57 | HIF-1a counter 51
CN(C)C(=S)Oc1ccccc1C1(C)OCCO1	none (no result: PPC-1+TRAIL kill)
CCc1cc(SC#N)cc(C)c1N	HIF-2a inh 63 | HIF-2a inh conf inactive | HIF-1a counter inactive
COc1ccc(CNC(=O)CN2CCC(NC(=O)c3ccccc3C)CC2)cc1	none (no result: PPC-1+TRAIL kill)
COc1ccc(NS(=O)(=O)c2cccc(C(=O)N/N=C/c3c(F)c(F)c(F)c(F)c3F)c2)cc1	Peg3 prom inh 95, TRAIL sens C8 66, HIF-2a inh 51 (no result: PPC-1+TRAIL kill) | HIF-2a inh conf inactive | HIF-1a counter 80
Cc1ccc(S(=O)(=O)c2ccc([N+](=O)[O-])cn2)cc1	Peg3 prom inh 107, CF NFkB inh 96, HIF-2a inh 83, KKLEB cytotox -72 (no result: PPC-1+TRAIL kill) | Mdm2-MdmX confirm 103 | HIF-2a inh conf 62 | HIF-1a counter 65
O=C(Nc1ccc(NC(=S)NC(=O)c2ccco2)cc1)c1ccc(Br)cc1	HIF-2a inh 57.0 (no result: PPC-1+TRAIL kill) | HIF-2a inh conf 63.9 | HIF-1a counter inactive
COC1CC(NC(C)=O)C(OC(=O)c2ccccc2)C(CBr)O1 (configuration not stated)	none (no result: PPC-1+TRAIL kill)
Cc1ccc(CNC(=O)CN2C(=O)C3(OCCCO3)c3ccccc32)cc1	none
Cc1c(CCC(=O)N[C@@H](CC(C)C)C(=O)O)c(=O)oc2cc3oc4c(c3cc12)CCCC4	HIF-2a inh 65 (no result: PPC-1+TRAIL kill) | HIF-2a inh conf 75 | HIF-1a counter inactive
Cc1ccc(S(=O)(=O)N2CCOCC2)cc1C(=O)NCCN1C(=O)S/C(=C\c2ccccc2Cl)C1=O	none
COc1ccc(-n2nc3c(N4CCC(C(=O)NC5CCCCC5)CC4)nnc(C)c3c2C)cc1	Peg3 prom inh 71, HIF-2a inh 65 (no result: PPC-1+TRAIL kill) | HIF-2a inh conf inactive | HIF-1a counter 60
COc1ccc(NC(=O)C(=O)NCC2CCCN2S(=O)(=O)c2ccc(C)cc2)cc1 (configuration not stated)	CF NFkB inh 52, HIF-2a inh 42 (no result: PPC-1+TRAIL kill) | HIF-2a inh conf inactive | HIF-1a counter inactive
COc1ccc(C(=O)/C=C2\Sc3ccccc3N2C)cc1	none
Cc1ccc(OCC(=O)c2cc(C)n(Cc3cccs3)c2C)c([N+](=O)[O-])n1	HIF-2a inh 58.1 | HIF-2a inh conf 71.8 | HIF-1a counter 95.3
CCOC(=O)Cc1csc(NC(=S)NC(=O)c2ccc(F)cc2)n1	HIF-2a inh 86 | HIF-2a inh conf 89 | HIF-1a counter 59
O=C(Nc1cc(S(=O)(=O)N2CCOCC2)ccc1O)c1ccc(NS(=O)(=O)c2ccc(Cl)s2)cc1	none
COc1ccc(/C=C2\SC(=O)N(CCCC(=O)Nc3cc(Cl)ccc3C(=O)O)C2=O)cc1	Peg3 prom inh 76.1, HIF-2a inh 89.5 (no result: PPC-1+TRAIL kill) | HIF-2a inh conf 98.2 | HIF-1a counter 99.3
O=C(/C=C/c1cccnc1)c1ccc(O)cc1	none
COC1(OC)C(/C=C/c2ccc(C)cc2)C(C#N)(C#N)C1(OC)OC (configuration not stated)	HIF-2a inh 43 (no result: PPC-1+TRAIL kill) | HIF-2a inh conf inactive | HIF-1a counter 65
Cn1ncc2c(N3CCN(c4ccccc4F)CC3)ncnc21	none
Brc1ccc(-n2cnc(-c3ccccc3)c2)cc1	none (no result: PPC-1+TRAIL kill)
